Results filed as inconclusive are left out. Calls of active or inactive are those of the source. Calls come from the whole dose curve; as a rule, active = well fitted cell-killing curve with a large enough effect; inconclusive = small, poorly fitted or top-dose-only effect, or effect the other way; inactive = no such curve, though single readings can be large or run the other way.
test: Cell Viability - LYMP2-004 (AID 966); settings: LYMP2-004 lymphoblastoid cell viability, qHTS; series mostly up to 92.2 µM; activity change, negative = cytotoxicity: at the top concentration;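 note: plate controls were DMSO only for no effect and tetraoctylammonium bromide control for full effect; nearly all actives have a fitted effect of over 65% in size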
Description: NIH Chemical Genomics Center [NCGC]
NIH Molecular Libraries Screening Centers Network [MLSCN]
National Institutes of Environmental Health Sciences [NIEHS]
National Toxicology Program [NTP]
We have developed a 1536-well cell-based assay for quantitative high throughput screening (qHTS) against a number of cell lines to determine in vitro cytotoxicity of small molecules. This particular assay uses a human lymphoblastoid cell line (LYMP2-004) purchased from Coriell Institute for Medical Research.
NCGC Assay Protocol Summary:
The CellTiter-Glo luminescent cell viability assay (Promega) is a homogeneous method to measure the number of viable cells in culture. The end point readout of this assay is based on quantitation of intracellular ATP, an indicator of metabolic activity, using the luciferase reaction. Luciferase catalyzes the oxidation of beetle Luciferin to oxyluciferin and light in the presence of ATP. The luminescent signal is proportional to amount of ATP present.
Using the CellTiter-Glo luminescent cell viability assay, the amount of cellular ATP was measured in the lymphoblastoid cell line with complete culture medium following compound treatment for 24 hours. The assay was performed in opaque white Kalypsys 1536-well plates. In the screen, tetraoctylammonium bromide was used as positive control. Library compounds were measured for their ability to cause acute toxicity in the cell line, as reflected by a decrease in intracellular ATP levels, in a concentration-dependent manner. […] AC50 values were determined from concentration-response data modeled with the standard Hill equation.
qHTS protocol for CellTiter Glo lymphoblastoid cellular assay
[Step] [Parameter] [Value] [Description]
1. Reagent; 5 uL; 2500 lymphoblastoid cells/well
2. Time; 5 hr; 37 C incubation
4. Controls; 23 nL; Tetraoctylammonium bromide 6.4pM to 92 uM
5. Time; 24 hr; 37 C incubation
6. Reagent; 5 uL; CellTiter Glo reagent
7. Time; 30 min; Room Temperature
8. Detection; Luminescence; Viewlux plate reader
Keywords: cell viability, cytotoxicity, lymphoblastoid cell line, luminescence, NTPHTS, NTPHTS_NCGC, NIEHS, DSSTox, MLSMR, MLSCN, NIH Roadmap, qHTS, NCGC

Compound | activity change, negative = cytotoxicity | outcome
COc1ccc2[nH]cc(CCNC(C)=O)c2c1 | 23.9% (inactive) | 
CCC1(c2ccccc2)C(=O)NCNC1=O | 7.17% (inactive) | 
Cn1c(=O)c2c(ncn2C)n(C)c1=O | -5.79% (inactive) | 
Cc1cn([C@H]2C=C[C@@H](CO)O2)c(=O)[nH]c1=O |  | inactive
Clc1ccc(C(c2ccccc2Cl)C(Cl)Cl)cc1 (stereo not given) | 5.46% (inactive) | 
Nc1ccn([C@H]2CC[C@@H](CO)O2)c(=O)n1 | 6.21% (inactive) | 
Cn1c(=O)c2[nH]cnc2n(C)c1=O | 20% (inactive) | 
COc1ccc2c(c1)c(CC(=O)O)c(C)n2C(=O)c1ccc(Cl)cc1 | 8.97% (inactive) | 
COc1cc2c(c(OC)c1OC)-c1ccc(OC)c(=O)cc1[C@@H](NC(C)=O)CC2 | -23.1% (inactive) | 
Nc1c2c(nc3ccccc13)CCCC2 | -12.2% (inactive) | 
O=c1[nH]cc(F)c(=O)[nH]1 | -16.8% (inactive) | 
N[C@@H](Cc1c[nH]c2ccc(O)cc12)C(=O)O | -1.86% (inactive) | 
NS(=O)(=O)c1cc2c(cc1Cl)NCNS2(=O)=O | 5.56% (inactive) | 
CC(C)NCC(O)c1ccc(O)c(O)c1 (stereo not given) | 5.81% (inactive) | 
CC(COc1ccccc1)N(CCCl)Cc1ccccc1 (stereo not given) | -12.2% (inactive) | 
NCCS(=O)(=O)O | 7.83% (inactive) | 
CC(C)C(=O)Nc1ccc([N+](=O)[O-])c(C(F)(F)F)c1 | 6.03% (inactive) | 
Cc1ccc(-c2cc(C(F)(F)F)nn2-c2ccc(S(N)(=O)=O)cc2)cc1 | -1.28% (inactive) | 
Cc1cn([C@H]2C[C@H](N=[N+]=[N-])[C@@H](CO)O2)c(=O)[nH]c1=O | 10.4% (inactive) | 
O=c1c(-c2ccc(O)cc2)coc2cc(O)cc(O)c12 | -10.9% (inactive) | 

— PubChem BioAssay (NCATS)
